PubChem BioAssay (NCI)
About 83,000 compounds went through this panel and 20% of them were active in at least one assay; those are over-represented in the sample as a whole.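 Values shown are percent growth following 48 h exposure of cells in 96-well plates to a single concentration of compound; below 10 was considered active.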 Calls of active or inactive are those of the source.

These compounds were tested on HL-60(TB) leukemia (assay: NCI-60 one-dose screen, 48 h (100 = growth as untreated, 0 = no growth, -100 = all killed)). Conditions: 10 µM unless noted.

| SMILES | growth |
| --- | --- |
| CCn1cc(CNc2ccc(C(=O)Nc3ccc4ccccc4c3)cc2)c(C)n1 | 79.8% (inactive) |
| Cc1c(C(=O)Nc2nc3ccccc3[nH]2)cnn1-c1ccccn1 | 58.5% (inactive) |
| CC1=C(C(=O)OCc2ccccc2)C(c2ccc3c(c2)OCO3)n2c(nc3ccccc32)N1 (stereo not given) | -14.7% (active) |
| COC(=O)[C@]12CC[C@@H](C)[C@H](C)[C@@H]1C1=CC[C@@H]3[C@@]4(C)C[C@@H](OC(C)=O)[C@H](OC(C)=O)[C@@](C)(COC(C)=O)[C@@H]4[C@H](O)C[C@@]3(C)[C@]1(C)CC2 | -10.2% (active) |
| COC(=O)C1(C)CCC[C@]2(C)[C@H]3C[C@H]4C(C(C)C)=C[C@]3(CC[C@@H]12)[C@H]1[C@@H]4[C@@H](OCC#CCN2CCOCC2)CC[C@@H]1OCC#CCN1CCOCC1 (stereo not given in full) | 88.7% (inactive) |
| Oc1ccc(Cl)cc1CNc1nc2ccccc2[nH]1 | -56.6% (active) |
| C=CC[C@]1(O)CC[C@H]2[C@@H]3CCc4cc(O)ccc4[C@H]3CC[C@@]21C | 75.1% (inactive) |
| COc1cc(NC(=O)CSc2nc3ccc(C)cc3c(=O)n2-c2ccccc2)cc(OC)c1OC | 89.1% (inactive) |
| COc1ccc2[nH]cc(-c3noc(C(=O)c4cn(C)c5ccc(F)cc45)n3)c2c1 | 81.7% (inactive) |
| COc1cc(N)ccc1Nc1c2ccccc2nc2ccccc12 | 48.2% (inactive) |
| Cc1cc2c(C(C)C)c(O)c(O)c(C=NCCCCC(=O)O)c2c(O)c1-c1c(C)cc2c(C(C)C)c(O)c(O)c(C=NCCCCC(=O)O)c2c1O | 42.6% (inactive) |
| O=C(/C=C/c1cccc([N+](=O)[O-])c1)c1ccc(O)c(CN2CCN(c3cc4c(cc3F)c(=O)c(C(=O)O)cn4C3CC3)CC2)c1 | 8.41% (active) |
| CCCCCCCCNC(=O)C(C)C | 99.7% (inactive) |
| O=S(=O)(NCCCNc1cc(-c2cn(-c3ccccc3)nc2-c2cccc(O)c2)ccn1)c1cccc(F)c1 | 39.1% (inactive) |
| Cc1cccc([N+](=O)[O-])c1I | 143% (inactive) |
| N[C@H](CS)C(=O)O | 109% (inactive) |
| CCNCCNc1cc(-c2ccc(C#N)cc2)c(C#N)c2nc3ccccc3n12 | -45.4% (active) |
| CCCCCCCCCCCCCCCCCCNC(=O)[C@H]1CSC(c2ccc(OC)c(F)c2)N1 (stereo not given in full) | -60.3% (active) |
| N#CC(C#N)N=Nc1ccc(Cl)cc1 | -26.8% (active) |
| CC(=O)c1c[nH]c2ccccc12 | 114% (inactive) |

| SMILES | growth |
| --- | --- |
| Cc1cccc2c3c(sc12)C(c1ccc(Cl)cc1)C(C#N)=C(N)O3 (stereo not given) | -21% (active) |
| COc1cccc(-c2cnco2)c1OCc1c(C)c(COc2c(OC)cccc2-c2cnco2)c(C)c(COc2c(OC)cccc2-c2cnco2)c1C | 76.4% (inactive) |
| COc1ccc(-c2ccc(-c3ccc(C(=N)N)cn3)s2)cc1 | -37.1% (active) |
| CCn1cc2c(cc1=O)-c1nc3ccccc3c3ccnc(c13)C2=O | 93.9% (inactive) |
| COc1c(B(O)O)cc(F)cc1-c1nc2ccc3[nH]ncc3c2c2c1CCCC2 | -2.38% (active) |
| O=C(CCCC(=O)Nc1ccc(-n2nnc3cc(Cl)c(Cl)cc32)cc1)Nc1ccc(-n2nnc3cc(Cl)c(Cl)cc32)cc1 | 75.9% (inactive) |
| NS(=O)(=O)c1ccc(-n2nc(-c3ccc(Cl)cc3)ccc2=O)cc1 | 83.7% (inactive) |
| Cc1ccc2c(c1)c(-c1nc(-c3c[nH]c4ncccc34)cs1)cn2C | 84.1% (inactive) |
| Cc1ccc(-c2nc3nc(-c4ccc(F)cc4)nc(N4CCCNCC4)c3o2)cc1 | -70.3% (active) |
| COc1ccc2[nH]c(O)c(/C=c3/cc4c(c(-c5ccc(F)cc5)n3)=Nc3ccccc3-4)c2c1 | 92.5% (inactive) |
| O=C(N/N=C/C=C\c1ccccc1)C(=O)N/N=C/C=C/c1ccccc1 | 110% (inactive) |
| O=C1OC(/C=C/c2ccccc2)=NC/1=C/c1ccccc1[N+](=O)[O-] | 96.2% (inactive) |
| c1cnc2nc3c(cc2c1)oc1ccccc13 | 96.4% (inactive) |
| O=c1oc2ccc(Cl)cc2c(=O)n1-c1ccc(Cl)cc1F | -44.5% (active) |
| O=C(Nc1ccc(F)cc1)c1cc2cc(Nc3nc(-c4ccccc4)nc4ccccc34)ccc2oc1=O | 102% (inactive) |
| CC[C@]1(O)CC2CN(CCc3c([nH]c4ccccc34)C(C(=O)OC)(c3cc4c(cc3OC)N(C=O)[C@H]3[C@@](O)(C(=O)OC)[C@H](OC(C)=O)[C@]5(CC)[C@@H]6C[C@@H]6CN6CC[C@]43[C@@H]65)C2)C1 (stereo not given in full) | 0.642% (active) |
| COc1ccc(N(Cc2cc(OC)c(OC)c(OC)c2)C2OC(=O)c3ccccc32)cc1 (stereo not given) | 2.92% (active) |
| COc1ccc(-c2cc(-c3ccc(Cl)cc3)c(C#N)c(=O)n2Cc2ccc(C(=O)Nc3ccccc3N)cc2)cc1 | 84.7% (inactive) |
| COC1=CC(c2ccc[nH]2)=N/C1=C\c1[nH]c(C)c(C(=O)Oc2ccccc2)c1C | 11.4% (inactive) |
| O=C1CCc2c(sc3[nH]c(=S)n(Cc4ccccc4)c(=O)c23)C1 | 10.9% (inactive) |
